Experimental data reported in PubChem BioAssay AID1159580 (chemical genetic matrix, 2015).
Values joined by “and” are separate entries in the source; they are usually repeats but may differ in a detail not shown here. Equal values may be shown once. Screen size: about 5,500 compounds; about 2,000 (36%) were called active. Another 18% or so got no clear call; they are omitted. No stated cut-off is given here; in the data, active means normalized growth mostly below about 0.91 (no sharp cut-off); inconclusive means no clear call, values can overlap the other calls; inactive means mostly above about 0.92. Some of the results follow.

Assay: chemical genetic growth profiling, strain panel (AID 1159580);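 further: tested at 20 µM; growth read once vehicle control cultures reached saturation at 30 °C; 1 = growth at the plate median or of vehicle wells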
Details: S. cerevisiae deletion strains, growth OD

Measured: normalized growth

CCCCN(CCCC)CCCOC(=O)c1ccc(N)cc1
inactive: locus YAL013W, strain DEP1, stronger effect = lower value 1 | locus YAL021C, strain ccr4, stronger effect = lower value 0.992 | locus YAL026C, strain drs2, stronger effect = lower value 0.991 | locus YAL030W, strain snc1, stronger effect = lower value 0.996 | locus YBL061C, strain skt5, stronger effect = lower value 0.986 | locus YBR009C, strain hhf1, stronger effect = lower value 0.998 | locus YBR021W, strain FUR4, stronger effect = lower value 1.07 | locus YBR023C, strain chs3, stronger effect = lower value 0.99 | locus YBR171W, strain sec66, stronger effect = lower value 0.986 | locus YBR229C, strain ROT2, stronger effect = lower value 0.998 | locus YBR231C, strain swc5, stronger effect = lower value 1 | locus YBR279W, strain paf1, stronger effect = lower value 0.994 | locus YCL011C, strain gbp2, stronger effect = lower value 0.985 | locus YCL016C, strain dcc1, stronger effect = lower value 0.99 | locus YCL029C, strain bik1, stronger effect = lower value 0.982 | locus YCL061C, strain MRC1, stronger effect = lower value 0.987 | locus YCL069W, strain vba3, stronger effect = lower value 0.991 | locus YCR088W, strain abp1, stronger effect = lower value 0.985 | locus YDL005C, strain med2, stronger effect = lower value 0.994 | locus YDL035C, strain GPR1, stronger effect = lower value 0.998 | locus YDL040C, strain nat1, stronger effect = lower value 0.99 | locus YDL074C, strain BRE1, stronger effect = lower value 0.977 | locus YDL101C, strain DUN1, stronger effect = lower value 0.979 | locus YDL134C, strain PPH21, stronger effect = lower value 1 | locus YDL185W, strain tfp1, stronger effect = lower value 0.968 | locus YDL192W, strain arf1, stronger effect = lower value 0.994 | locus YDR001C, strain nth1, stronger effect = lower value 0.992 | locus YDR069C, strain doa4, stronger effect = lower value 0.99 | locus YDR101C, strain arx1, stronger effect = lower value 0.986 | locus YDR137W, strain rgp1, stronger effect = lower value 0.879 | locus YDR150W, strain NUM1, stronger effect = lower value 0.995 | locus YDR159W, strain sac3, stronger effect = lower value 0.989 | locus YDR162C, strain NBP2, stronger effect = lower value 0.984 | locus YDR195W, strain ref2 0.99 | locus YDR297W, strain sur2, stronger effect = lower value 0.993 | locus YDR318W, strain mcm21, stronger effect = lower value 0.992 | locus YDR334W, strain swr1, stronger effect = lower value 0.983 | locus YDR335W, strain msn5, stronger effect = lower value 0.989 | locus YDR388W, stronger effect = lower value 0.989 | locus YDR392W, strain spt3, stronger effect = lower value 0.983 | locus YDR502C, strain sam2, stronger effect = lower value 1.01 | locus YEL003W, strain gim4, stronger effect = lower value 0.986 | locus YEL037C, strain rad23, stronger effect = lower value 0.991 | locus YEL061C, strain CIN8 (second series), stronger effect = lower value 0.981 | locus YEL061C, strain CIN8, stronger effect = lower value 0.998 | locus YER015W, strain faa2, stronger effect = lower value 0.991 | locus YER016W, strain bim1, stronger effect = lower value 0.991 | locus YER110C, stronger effect = lower value 0.989 | locus YER111C, strain swi4, stronger effect = lower value 1 | locus YER155C, strain BEM2 (second series), stronger effect = lower value 0.984 | locus YER155C, strain BEM2, stronger effect = lower value 1 | locus YER167W, strain BCK2, stronger effect = lower value 0.995 | locus YFR010W, strain ubp6, stronger effect = lower value 0.99 | locus YGL078C, strain dbp3, stronger effect = lower value 0.992 | locus YGL086W, strain mad1, stronger effect = lower value 0.994 | locus YGL167C, strain pmr1, stronger effect = lower value 0.991 | locus YGL173C, strain kem1, stronger effect = lower value 0.983 | locus YGL227W, strain vid30, stronger effect = lower value 0.983 | locus YGL240W, strain doc1, stronger effect = lower value 1 | locus YGL248W, strain PDE1, stronger effect = lower value 1 | locus YGL253W, strain hxk2, stronger effect = lower value 0.991 | locus YGR078C, strain PAC10, stronger effect = lower value 0.97 | locus YGR135W, strain pre9, stronger effect = lower value 0.994 | locus YGR229C, strain SMI1, stronger effect = lower value 0.961 | locus YGR252W, strain gcn5, stronger effect = lower value 1.16 | locus YHR013C, strain ard1, stronger effect = lower value 0.961 | locus YHR027C, strain rpn1, stronger effect = lower value 0.991 | locus YHR030C, strain SLT2, stronger effect = lower value 0.965 | locus YHR079C, strain IRE1 (second series), stronger effect = lower value 0.977 | locus YHR079C, strain IRE1, stronger effect = lower value 0.973 | locus YHR094C, strain hxt1, stronger effect = lower value 0.985 | locus YHR129C, strain ARP1, stronger effect = lower value 0.989 | locus YHR142W, strain chs7, stronger effect = lower value 0.992 | locus YHR200W, strain rpn10, stronger effect = lower value 0.996 | locus YIL066C, strain RNR3, stronger effect = lower value 0.991 | locus YIL073C, strain SPO22, stronger effect = lower value 0.937 | locus YIL125W, strain kgd1, stronger effect = lower value 0.987 | locus YIR030C, strain dcg1, stronger effect = lower value 0.997 | locus YJL092W, strain hpr5, stronger effect = lower value 0.986 | locus YJL095W, strain BCK1 (second series), stronger effect = lower value 0.993 | locus YJL095W, strain BCK1, stronger effect = lower value 0.967 and 0.982 | locus YJL115W, strain asf1, stronger effect = lower value 0.993 | locus YJL129C, strain trk1, stronger effect = lower value 1 | locus YJL134W, strain LCB3, stronger effect = lower value 0.993 | locus YJL154C, strain vps35, stronger effect = lower value 0.987 | locus YJL164C, strain tpk1, stronger effect = lower value 0.964 | locus YJL166W, strain qcr8, stronger effect = lower value 0.996 | locus YJL168C, strain set2, stronger effect = lower value 0.988 | locus YJL187C, strain SWE1 (second series), stronger effect = lower value 0.962 | locus YJL187C, strain SWE1, stronger effect = lower value 0.992 | locus YJR043C, strain POL32, stronger effect = lower value 0.993 | locus YJR066W, strain TOR1, stronger effect = lower value 0.95
